# Measured values: the supplement of paper PMC8728848
# Shown is part of a subset that was picked to be rich in the strongest signals.
# Key:
# Assay in all cases: glycan array binding signal (z-score within array); higher = stronger binding
# Settings in all cases: glycan notation: IUPAC condensed, linker removed
# [1] = target: Fuc(a1-2)Gal(b1-3)GlcNAc(b1-3)[Gal(b1-4)GlcNAc(b1-6)]Gal(b1-4)Glc
# In short: (§1)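 The Consortium for Functional Glycomics database supplied 3228 glycan arrays, of which those lacking an available protein sequence were dropped. The binding signal, a within-array Z-score, was averaged across arrays of the same protein sequence and across linkers. Negative scores can be read as non-binding.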
# [2] = target: Fuc(a1-2)Gal(b1-4)[Fuc(a1-3)]GlcNAc
# In short: as §1
# [3] = target: Fuc(a1-2)[Gal(a1-3)]Gal(b1-4)GlcNAc(b1-2)Man(a1-3)[Fuc(a1-2)[Gal(a1-3)]Gal(b1-4)GlcNAc(b1-2)Man(a1-6)]Man(b1-4)GlcNAc(b1-4)GlcNAc
# In short: as §1
# [4] = target: Fuc(a1-2)[Gal(a1-3)]Gal(b1-4)GlcNAc(b1-2)Man(a1-3)[Fuc(a1-2)[Gal(a1-3)]Gal(b1-4)GlcNAc(b1-2)Man(a1-6)]Man(b1-4)GlcNAc(b1-4)[Fuc(a1-6)]GlcNAc
# In short: as §1
# [5] = target: Fuc(a1-2)[Gal(a1-3)]Gal(b1-4)[Fuc(a1-3)]Glc
# In short: as §1
# [6] = target: Fuc(a1-2)[GalNAc(a1-3)]Gal(b1-4)GlcNAc(b1-2)Man(a1-3)[Fuc(a1-2)[GalNAc(a1-3)]Gal(b1-4)GlcNAc(b1-2)Man(a1-6)]Man(b1-4)GlcNAc(b1-4)GlcNAc
# In short: as §1
# [7] = target: Fuc(a1-2)[GalNAc(a1-3)]Gal(b1-4)GlcNAc(b1-3)Gal(b1-4)GlcNAc
# In short: as §1
# [8] = target: Fuc(a1-2)[GalNAc(a1-3)]Gal(b1-4)GlcNAc(b1-3)Gal(b1-4)GlcNAc(b1-3)Gal(b1-4)GlcNAc
# In short: as §1
# Gal(b1-3)GlcNAc = target: Gal(b1-3)GlcNAc
# In short: as §1
# [9] = target: Gal(b1-3)GlcNAc(b1-3)Gal(b1-4)Glc
# In short: as §1
# [10] = target: Gal(b1-3)[Neu5Ac(b2-6)]GalNAc
# In short: as §1
# [11] = target: Gal(b1-4)GlcNAc(b1-3)Gal(b1-4)Glc
# In short: as §1
# [12] = target: Gal(b1-4)GlcNAc(b1-3)Gal(b1-4)GlcNAc(b1-3)Gal(b1-4)GlcNAc
# In short: as §1
# [13] = target: GalNAc(a1-3)GalNAc(a1-3)Gal(a1-4)Gal(b1-4)GlcNAc
# In short: as §1
# [14] = target: GalNAc(b1-3)Gal(a1-6)Gal(b1-4)Glc
# In short: as §1
# [15] = target: GlcNAc(a1-4)Gal(b1-4)GlcNAc(b1-3)Gal(b1-4)GlcNAc(b1-3)Gal(b1-4)GlcNAc
# In short: as §1
# [16] = target: GlcNAc(a1-6)Gal(b1-4)GlcNAc
# In short: as §1
# GlcNAc(b1-3)Gal = target: GlcNAc(b1-3)Gal
# In short: as §1
# Kdn(a2-3)Gal(b1-3)GlcNAc = target: Kdn(a2-3)Gal(b1-3)GlcNAc
# In short: as §1
# Man(b1-4)GlcNAc = target: Man(b1-4)GlcNAc
# In short: as §1
# [17] = target: Neu5Ac(a2-3)Gal(b1-3)[Fuc(a1-4)]GlcNAc(b1-3)Gal(b1-3)[Fuc(a1-4)]GlcNAc
# In short: as §1
# Neu5Ac(a2-3)Gal(b1-4)Glc = target: Neu5Ac(a2-3)Gal(b1-4)Glc
# In short: as §1
# [18] = target: Neu5Ac(a2-3)Gal(b1-4)GlcNAc(b1-3)Gal(b1-4)GlcNAc
# In short: as §1
# [19] = target: Neu5Ac(a2-3)Gal(b1-4)GlcNAc(b1-3)GalNAc
# In short: as §1
# [20] = target: Neu5Ac(a2-3)[Neu5Ac(a2-6)]GalNAc
# In short: as §1
# Neu5Ac(a2-6)Gal(b1-4)Glc = target: Neu5Ac(a2-6)Gal(b1-4)Glc
# In short: as §1
# [21] = target: Neu5Ac(a2-6)Gal(b1-4)GlcNAc(b1-3)Gal(b1-4)GlcNAc(b1-3)Gal(b1-4)GlcNAc
# In short: as §1
# [22] = target: Neu5Ac(a2-6)Gal(b1-4)GlcNAc(b1-3)Gal(b1-4)[Fuc(a1-3)]GlcNAc(b1-3)Gal(b1-4)[Fuc(a1-3)]GlcNAc
# In short: as §1
# Neu5Ac(a2-6)GalNAc = target: Neu5Ac(a2-6)GalNAc
# In short: as §1
# [23] = target: Neu5Gc(b2-6)Gal(b1-4)GlcNAc
# In short: as §1
binder,measurement,setting,value
Gal 3 (Canis lupus) (protein) MADSFSLNDALSGSGNPNPQGWPGPWGNQPAGAGGYPGASYPGAYPGQAPPGGYPGQAPPGGYPGQAPPGGYPGQAPPGGYPGQAPPGGYPGQAPPGTYPGPTAPAYPGPTAPGTQPGQPSGPGAYPPPGQPSAPGAYPAAGPFGIPAGPLTVPYDLPLPGGVKPRMLITILGTVRPSANRLALDFKRGNDVAFHFNPRFNEDNKRVIVCNTKLDNIWGKEERQAAFPFESGKPFKIQVLVESDHFKVAVNDAHLLQYNHRMKNLPEISKLGISGDIDLTSASYAMI,glycan array binding signal (z-score),[1],-0.147
same,glycan array binding signal (z-score),[2],-0.259
same,glycan array binding signal (z-score),[3],7.41
same,glycan array binding signal (z-score),[4],4.22
same,glycan array binding signal (z-score),[5],-0.118
same,glycan array binding signal (z-score),[6],7.54
same,glycan array binding signal (z-score),[7],5.05
same,glycan array binding signal (z-score),[8],5.42
same,glycan array binding signal (z-score),Gal(b1-3)GlcNAc,-0.231
same,glycan array binding signal (z-score),[9],-0.074
same,glycan array binding signal (z-score),[10],-0.259
same,glycan array binding signal (z-score),[11],0.512
same,glycan array binding signal (z-score),[12],5.09
same,glycan array binding signal (z-score),[13],-0.258
same,glycan array binding signal (z-score),[14],-0.254
same,glycan array binding signal (z-score),[15],3.48
same,glycan array binding signal (z-score),[16],-0.252
same,glycan array binding signal (z-score),GlcNAc(b1-3)Gal,-0.264
same,glycan array binding signal (z-score),Kdn(a2-3)Gal(b1-3)GlcNAc,-0.149
same,glycan array binding signal (z-score),Man(b1-4)GlcNAc,-0.261
same,glycan array binding signal (z-score),[17],-0.23
same,glycan array binding signal (z-score),Neu5Ac(a2-3)Gal(b1-4)Glc,-0.247
same,glycan array binding signal (z-score),[18],0.679
same,glycan array binding signal (z-score),[19],-0.205
same,glycan array binding signal (z-score),[20],-0.261
same,glycan array binding signal (z-score),Neu5Ac(a2-6)Gal(b1-4)Glc,-0.246
same,glycan array binding signal (z-score),[21],5.91
same,glycan array binding signal (z-score),[22],-0.23
same,glycan array binding signal (z-score),Neu5Ac(a2-6)GalNAc,-0.257
same,glycan array binding signal (z-score),[23],-0.25
